# Measurements reported in PubChem BioAssay (Tox21).
# Records with an inconclusive call do not appear. Entries that show only a call come without a potency. Activity calls are given as the source filed them. Calls come from the whole dose curve; as a rule, active = well fitted curve in the direction sought with a large enough effect in the repeat runs; inconclusive = weak or mixed curves; inactive = no such curve, though single readings can be large; an effect the other way counts as inactive or inconclusive.
# Target: Cytochrome P450 1A2 (Homo sapiens) (UniProt P05177)
# Sequence (P05177 whole entry, looked up): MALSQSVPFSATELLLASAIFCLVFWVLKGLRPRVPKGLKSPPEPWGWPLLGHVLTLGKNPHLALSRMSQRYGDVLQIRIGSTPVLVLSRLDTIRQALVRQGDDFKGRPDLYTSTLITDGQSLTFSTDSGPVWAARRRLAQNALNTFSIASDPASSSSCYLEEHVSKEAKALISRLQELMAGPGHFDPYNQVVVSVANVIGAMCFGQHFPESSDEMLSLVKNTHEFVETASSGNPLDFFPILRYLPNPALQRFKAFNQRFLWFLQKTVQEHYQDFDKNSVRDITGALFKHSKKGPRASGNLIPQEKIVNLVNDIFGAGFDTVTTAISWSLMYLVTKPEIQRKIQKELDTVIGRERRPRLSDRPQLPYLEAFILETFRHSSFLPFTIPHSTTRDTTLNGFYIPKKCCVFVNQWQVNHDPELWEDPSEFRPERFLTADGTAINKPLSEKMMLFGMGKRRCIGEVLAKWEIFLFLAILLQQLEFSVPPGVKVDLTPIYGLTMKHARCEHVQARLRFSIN
# Assay: Cytochrome P450 Family 1 Subfamily A Member 2 (CYP1A2) small molecule antagonists: luciferase reporter qHTS assay (AID 1671199)
# Settings: P450-Glo CYP1A2 enzyme, luciferin luminescence, 1 h; series mostly up to 115 µM
# Outline: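 P450-Glo CYP1A2, 1536-well qHTS: enzyme/proluciferin substrate + cpd (DMSO), 10 min RT; NADPH regen, 1 h RT; detection reagent, 20 min; luminescence, RLU.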
# Note: nearly all actives have a fitted effect of over 50% in size.
# Potency is the fitted concentration of half-maximal effect.
row,SMILES,Potency
1,Nc1c(Br)cc([N+](=O)[O-])cc1Br,1.78 µM (active)
2,O=C1OC(=O)c2cc(-c3ccc4c(c3)C(=O)OC4=O)ccc21,35.6 µM (active)
3,C=Cc1ccc(O)c(OC)c1,35.6 µM (active)
4,CCCCCc1ccc(O)cc1,63.3 µM (active)
5,CCSCC,inactive
6,Cc1c(Cl)c(=O)oc2cc(O)ccc12,17.8 µM (active)
7,CCCCCCCCOC(=O)c1cc(O)c(O)c(O)c1,71 µM (active)
8,CN1CCN(CCCN2c3ccccc3Sc3ccc(Cl)cc32)CC1,2.57 µM (active)
9,Nc1ccc(Cl)c([N+](=O)[O-])c1,31.7 µM (active)
10,CC/C=C\C/C=C\C/C=C\CCCCCCCC(=O)OC,63.3 µM (active)
11,CSc1ccc(O)cc1C,63.3 µM (active)
12,CCCC(=O)c1cc(O)c(O)cc1O,37.7 µM (active)
13,CC(C)=NNC(N)=S,71 µM (active)
14,c1ccc(C[P+](c2ccccc2)(c2ccccc2)c2ccccc2)cc1,inactive
15,CCN(CC)c1ccc(C=O)cc1,5.64 µM (active)
16,COc1cccc(-c2ccc(/C=C\CN3CCCCCC3)cc2Cl)c1,56.1 µM (active)

# Target: Voltage-gated inwardly rectifying potassium channel KCNH2 (Homo sapiens) (UniProt Q12809)
# Sequence (Q12809 whole entry, looked up): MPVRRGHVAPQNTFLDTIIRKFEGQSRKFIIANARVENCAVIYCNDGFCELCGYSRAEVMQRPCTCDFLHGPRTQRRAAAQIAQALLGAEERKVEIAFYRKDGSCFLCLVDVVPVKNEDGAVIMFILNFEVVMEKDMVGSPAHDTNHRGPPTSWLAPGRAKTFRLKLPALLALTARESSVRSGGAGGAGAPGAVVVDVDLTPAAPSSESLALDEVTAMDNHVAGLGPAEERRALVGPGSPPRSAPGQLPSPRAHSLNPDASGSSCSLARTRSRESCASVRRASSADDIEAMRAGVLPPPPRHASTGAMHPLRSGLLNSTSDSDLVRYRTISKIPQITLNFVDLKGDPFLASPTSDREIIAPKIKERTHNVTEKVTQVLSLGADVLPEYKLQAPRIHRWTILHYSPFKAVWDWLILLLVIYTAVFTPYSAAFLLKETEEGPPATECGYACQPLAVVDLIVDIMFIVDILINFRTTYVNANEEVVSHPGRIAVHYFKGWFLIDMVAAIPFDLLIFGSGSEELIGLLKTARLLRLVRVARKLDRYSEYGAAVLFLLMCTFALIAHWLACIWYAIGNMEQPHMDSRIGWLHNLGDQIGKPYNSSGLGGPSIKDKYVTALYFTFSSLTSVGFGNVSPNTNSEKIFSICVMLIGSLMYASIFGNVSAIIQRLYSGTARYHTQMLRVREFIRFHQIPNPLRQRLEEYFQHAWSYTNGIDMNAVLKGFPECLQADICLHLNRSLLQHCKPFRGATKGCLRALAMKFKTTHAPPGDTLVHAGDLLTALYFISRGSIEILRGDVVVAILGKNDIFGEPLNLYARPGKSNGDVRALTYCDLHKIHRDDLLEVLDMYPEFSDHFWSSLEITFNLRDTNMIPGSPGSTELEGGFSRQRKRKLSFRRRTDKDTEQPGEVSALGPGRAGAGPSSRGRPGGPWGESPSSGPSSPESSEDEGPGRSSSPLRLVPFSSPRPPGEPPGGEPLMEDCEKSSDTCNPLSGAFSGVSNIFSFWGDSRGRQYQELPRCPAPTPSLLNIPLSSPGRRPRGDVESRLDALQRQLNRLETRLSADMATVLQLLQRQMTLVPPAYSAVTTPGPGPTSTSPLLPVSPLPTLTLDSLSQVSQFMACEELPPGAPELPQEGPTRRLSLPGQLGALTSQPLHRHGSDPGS
# Assay: Human Ether-a-go-go-Related Gene (hERG) channel small molecule antagonists: fluorescence cell-based qHTS assay (AID 1671200);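 for activity change, negative = inhibition: hERG-expressing U2OS cells given a thallium stimulus after FluxOR II dye loading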
# Settings: hERG-U2OS cells, FluxOR thallium flux fluorescence; series mostly up to 76.8 µM
# Outline: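 Measured: Tl+ flux via fluorescence (480/540 nm) in hERG-expressing U2OS cells after 1 h dye loading at room temperature.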
SMILES,Potency,"activity change, negative = inhibition"
Nc1c(Br)cc([N+](=O)[O-])cc1Br,inactive,–
O=C1OC(=O)c2cc(-c3ccc4c(c3)C(=O)OC4=O)ccc21,inactive,–
C=Cc1ccc(O)c(OC)c1,inactive,–
CCCCCc1ccc(O)cc1,inactive,–
CCSCC,inactive,–
Cc1c(Cl)c(=O)oc2cc(O)ccc12,inactive,–
Nc1ccc(Cl)c([N+](=O)[O-])c1,inactive,–
Cc1ccc(Cl)c(N)c1Cl,inactive,–
COc1cc([C@@H]2c3cc4c(cc3[C@@H](O[C@@H]3O[C@@H]5CO[C@@H](C)O[C@H]5[C@H](O)[C@H]3O)[C@H]3COC(=O)[C@H]23)OCO4)cc(OC)c1O,inactive,–
Nc1cccnc1N,inactive,–
CC(C)=CCC[C@H](C)CC=O,inactive,–
CC/C=C\C/C=C\C/C=C\CCCCCCCC(=O)OC,inactive,–
CSc1ccc(O)cc1C,inactive,–
C=CCc1cc(S(=O)(=O)c2ccc(O)c(CC=C)c2)ccc1O,inactive,–
CCCC(=O)c1cc(O)c(O)cc1O,inactive,–
COc1cc2ncnc(Nc3cccc(Cl)c3)c2cc1OC,–,7% [at 15.8 µM] (inactive)
CC(C)=NNC(N)=S,inactive,–
CN1CCN(c2ccccc2/C=C2\SCCN(c3ccc(Cl)c(Cl)c3)C2=O)CC1,2.19 µM (active),–
c1ccc(C[P+](c2ccccc2)(c2ccccc2)c2ccccc2)cc1,3.09 µM (active),–
CCN(CC)c1ccc(C=O)cc1,inactive,–
COc1cccc(-c2ccc(/C=C\CN3CCCCCC3)cc2Cl)c1,1.22 µM (active),–
